What all share (parameters): scale not given: direction of the effect not stated beside the values
Test [1] concerns the target Protein translocase subunit SecA (Escherichia coli (strain K12)) (UniProt P10408). Put plainly: Assay to Identify E. coli SecA ATPase Inhibitors. The format is functional. The settings on record: 30 µM.
Test [2] concerns the target T1, Ubiquitin-activating enzyme e1, putative (Leishmania donovani (strain BPK282A1)) (UniProt E9BSI1).
T1 sequence (whole entry): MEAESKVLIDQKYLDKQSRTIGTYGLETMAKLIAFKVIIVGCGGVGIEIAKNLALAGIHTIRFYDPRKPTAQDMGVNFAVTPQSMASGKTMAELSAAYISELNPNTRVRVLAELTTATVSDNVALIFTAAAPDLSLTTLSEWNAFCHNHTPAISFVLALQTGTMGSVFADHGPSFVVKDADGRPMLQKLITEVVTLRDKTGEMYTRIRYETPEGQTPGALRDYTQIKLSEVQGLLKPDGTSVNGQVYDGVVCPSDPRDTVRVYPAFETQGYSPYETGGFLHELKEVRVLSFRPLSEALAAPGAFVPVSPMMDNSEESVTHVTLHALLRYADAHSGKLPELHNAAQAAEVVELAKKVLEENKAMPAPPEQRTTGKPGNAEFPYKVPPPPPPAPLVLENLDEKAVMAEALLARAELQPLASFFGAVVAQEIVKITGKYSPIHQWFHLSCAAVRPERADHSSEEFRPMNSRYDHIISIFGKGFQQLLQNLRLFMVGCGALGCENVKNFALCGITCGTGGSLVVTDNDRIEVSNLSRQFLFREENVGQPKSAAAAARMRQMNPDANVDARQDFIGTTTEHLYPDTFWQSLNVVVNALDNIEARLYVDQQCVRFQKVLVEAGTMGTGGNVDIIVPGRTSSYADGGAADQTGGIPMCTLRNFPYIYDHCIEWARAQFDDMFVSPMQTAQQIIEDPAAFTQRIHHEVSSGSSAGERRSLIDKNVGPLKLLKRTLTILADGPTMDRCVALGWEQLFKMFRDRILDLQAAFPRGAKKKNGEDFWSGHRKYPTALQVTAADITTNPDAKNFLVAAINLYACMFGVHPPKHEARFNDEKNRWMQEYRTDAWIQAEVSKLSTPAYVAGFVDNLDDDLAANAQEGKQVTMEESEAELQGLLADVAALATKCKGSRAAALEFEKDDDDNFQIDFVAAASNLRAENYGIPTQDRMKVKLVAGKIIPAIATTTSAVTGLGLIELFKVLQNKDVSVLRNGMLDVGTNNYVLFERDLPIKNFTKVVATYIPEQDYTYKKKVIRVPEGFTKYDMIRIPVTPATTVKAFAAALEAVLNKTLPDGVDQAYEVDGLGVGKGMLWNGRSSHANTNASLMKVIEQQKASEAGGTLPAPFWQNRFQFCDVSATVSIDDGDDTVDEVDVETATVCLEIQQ
The test is described as follows: Leishmania donovani Ubiquitin Activating Enzyme (LdE1). Type of test: functional. The settings on record: 30 µM.

The target in test [3] is AMP-activated protein kinase, AMPK (Homo sapiens) (UniProt P54646+O43741+P54619+Q9UGJ0+Q9Y478+Q13131+Q9UGI9). Put plainly: AMP-dependent Kinase enzyme assay. An in vitro enzyme assay that detects ADP turnover that is directly proportional to AMPK activity. This uses naive AMPK that is activated during the assay with MK-8722. Type of test: functional. The conditions noted are these: 30 µM.

In test [4] the target is Sialic acid-binding Ig-like lectin 9 (Homo sapiens) (UniProt Q9Y336). The test is described as follows: Hs-Siglec9 ALPHAscreen SOP 20170721. The conditions noted are these: 10 µM.
Sequence of Sialic acid-binding Ig-like lectin 9 (Homo sapiens) (Q9Y336 whole entry): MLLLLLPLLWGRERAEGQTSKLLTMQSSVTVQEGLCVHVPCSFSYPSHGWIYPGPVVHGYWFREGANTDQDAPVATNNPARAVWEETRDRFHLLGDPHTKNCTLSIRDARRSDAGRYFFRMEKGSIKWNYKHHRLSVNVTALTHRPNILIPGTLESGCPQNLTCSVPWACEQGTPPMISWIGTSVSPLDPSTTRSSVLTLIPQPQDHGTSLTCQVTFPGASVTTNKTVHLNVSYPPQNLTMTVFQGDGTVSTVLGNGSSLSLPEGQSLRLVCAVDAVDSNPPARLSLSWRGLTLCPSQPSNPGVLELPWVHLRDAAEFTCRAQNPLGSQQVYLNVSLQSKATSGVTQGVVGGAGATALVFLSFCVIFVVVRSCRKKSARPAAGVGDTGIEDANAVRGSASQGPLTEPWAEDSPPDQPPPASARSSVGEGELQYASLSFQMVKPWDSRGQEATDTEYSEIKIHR
The test system of test [5] is Trypanosoma cruzi. The test is described as follows: Trypanosoma cruzi phosphomannomutase and mannose-1-phosphate guanylyltransferase assay. The format is functional. The settings on record: 10 µM.
Test [6] deals with T2, Arginase-2, mitochondrial (Homo sapiens) (UniProt P78540).
T2 sequence (whole entry): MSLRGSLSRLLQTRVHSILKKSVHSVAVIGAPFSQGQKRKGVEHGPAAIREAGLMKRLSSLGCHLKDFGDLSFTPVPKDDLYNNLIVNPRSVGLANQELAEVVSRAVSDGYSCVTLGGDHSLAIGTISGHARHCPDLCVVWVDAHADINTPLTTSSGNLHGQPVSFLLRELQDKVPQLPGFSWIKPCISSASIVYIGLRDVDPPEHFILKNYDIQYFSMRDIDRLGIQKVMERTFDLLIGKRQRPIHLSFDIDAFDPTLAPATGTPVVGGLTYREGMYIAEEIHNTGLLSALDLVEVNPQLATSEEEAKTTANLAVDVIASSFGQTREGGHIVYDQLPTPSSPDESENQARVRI
The test is described as follows: in vitro enzyme assay to detect the production of urea directly proportional to the activity of Arginase II. Note: in the data most compounds retested in dose-response had high values. Type of test: functional. The conditions noted are these: 33.3 µM.

Test [7] concerns the target T3, Proteasome subunit beta (Trypanosoma cruzi) (UniProt O96673).
T3 sequence (whole entry): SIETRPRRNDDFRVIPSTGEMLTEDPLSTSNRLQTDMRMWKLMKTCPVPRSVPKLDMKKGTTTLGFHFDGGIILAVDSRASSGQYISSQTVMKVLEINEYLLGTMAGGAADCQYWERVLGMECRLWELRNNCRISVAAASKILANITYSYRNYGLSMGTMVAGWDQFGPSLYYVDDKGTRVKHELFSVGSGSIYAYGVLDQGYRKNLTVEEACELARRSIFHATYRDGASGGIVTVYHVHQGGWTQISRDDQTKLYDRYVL
Put plainly: Trypanosoma cruzi proteasome chymotrypsin-like activity (TcProtChymo) assay. Note: in the data most compounds retested in dose-response had high values. Type of test: functional. The conditions noted are these: 9.37 µM.

The species entered for test [8] is Homo sapiens. The test is described as follows: To identify inhibition of the IFN signalling (Jak-Stat) pathway via expression of an eGFP reporter gene under the control of an IFN-stimulated response element (ISRE) containing MxA promoter. The conditions noted are these: 30 µM. Type of test: functional. (Reporter assays use an easily measured gene product as a stand-in for the process of interest.)

For test [9], the target named is T4, Tyrosyl-tRNA synthetase, putative (Trypanosoma cruzi (strain CL Brener)) (UniProt Q4DSP6).
T4 sequence (whole entry): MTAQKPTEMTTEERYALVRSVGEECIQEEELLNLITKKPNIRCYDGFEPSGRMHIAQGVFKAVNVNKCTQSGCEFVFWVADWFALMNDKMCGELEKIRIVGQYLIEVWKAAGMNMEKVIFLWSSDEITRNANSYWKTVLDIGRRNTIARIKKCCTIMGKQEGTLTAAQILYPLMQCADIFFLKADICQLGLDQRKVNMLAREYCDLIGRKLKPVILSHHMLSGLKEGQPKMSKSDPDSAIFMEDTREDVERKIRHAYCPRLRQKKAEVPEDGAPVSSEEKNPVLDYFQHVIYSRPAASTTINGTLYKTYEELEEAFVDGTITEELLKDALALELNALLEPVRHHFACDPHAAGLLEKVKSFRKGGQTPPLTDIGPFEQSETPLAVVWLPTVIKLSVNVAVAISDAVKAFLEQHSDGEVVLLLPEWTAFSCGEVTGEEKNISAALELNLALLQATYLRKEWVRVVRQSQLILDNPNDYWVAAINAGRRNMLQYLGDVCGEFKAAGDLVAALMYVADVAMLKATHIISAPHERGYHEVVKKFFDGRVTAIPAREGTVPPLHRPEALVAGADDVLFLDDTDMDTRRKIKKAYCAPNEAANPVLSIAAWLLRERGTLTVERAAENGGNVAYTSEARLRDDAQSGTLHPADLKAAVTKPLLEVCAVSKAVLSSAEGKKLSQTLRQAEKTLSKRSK
The test is described as follows: Trypanosoma cruzi tyrosyl tRNA synthetase (TcYRS) _High Tyrosine SOP. Note: in the data most compounds retested in dose-response had high values. The format is functional. The settings on record: 30 µM.

Test [10] concerns the target T4, Tyrosyl-tRNA synthetase, putative (Trypanosoma cruzi (strain CL Brener)). The test is described as follows: Trypanosoma cruzi tyrosyl tRNA synthetase (TcYRS) SOP. Type of test: functional. The conditions noted are these: 30 µM.
The target of test [11] is Chromo domain-containing protein 1 (Saccharomyces cerevisiae (strain ATCC 204508 / S288c) (Baker's yeast)) (UniProt P32657). The test is described as follows: ScCHD-1 Enzyme Inhibition Assay. Note: in the data most compounds retested in dose-response had high values. The settings on record: 30 µM. Type of test: functional.
Sequence of Chromo domain-containing protein 1 (Saccharomyces cerevisiae (strain ATCC 204508 / S288c) (Baker's yeast)) (P32657 whole entry, the tested form may be a part): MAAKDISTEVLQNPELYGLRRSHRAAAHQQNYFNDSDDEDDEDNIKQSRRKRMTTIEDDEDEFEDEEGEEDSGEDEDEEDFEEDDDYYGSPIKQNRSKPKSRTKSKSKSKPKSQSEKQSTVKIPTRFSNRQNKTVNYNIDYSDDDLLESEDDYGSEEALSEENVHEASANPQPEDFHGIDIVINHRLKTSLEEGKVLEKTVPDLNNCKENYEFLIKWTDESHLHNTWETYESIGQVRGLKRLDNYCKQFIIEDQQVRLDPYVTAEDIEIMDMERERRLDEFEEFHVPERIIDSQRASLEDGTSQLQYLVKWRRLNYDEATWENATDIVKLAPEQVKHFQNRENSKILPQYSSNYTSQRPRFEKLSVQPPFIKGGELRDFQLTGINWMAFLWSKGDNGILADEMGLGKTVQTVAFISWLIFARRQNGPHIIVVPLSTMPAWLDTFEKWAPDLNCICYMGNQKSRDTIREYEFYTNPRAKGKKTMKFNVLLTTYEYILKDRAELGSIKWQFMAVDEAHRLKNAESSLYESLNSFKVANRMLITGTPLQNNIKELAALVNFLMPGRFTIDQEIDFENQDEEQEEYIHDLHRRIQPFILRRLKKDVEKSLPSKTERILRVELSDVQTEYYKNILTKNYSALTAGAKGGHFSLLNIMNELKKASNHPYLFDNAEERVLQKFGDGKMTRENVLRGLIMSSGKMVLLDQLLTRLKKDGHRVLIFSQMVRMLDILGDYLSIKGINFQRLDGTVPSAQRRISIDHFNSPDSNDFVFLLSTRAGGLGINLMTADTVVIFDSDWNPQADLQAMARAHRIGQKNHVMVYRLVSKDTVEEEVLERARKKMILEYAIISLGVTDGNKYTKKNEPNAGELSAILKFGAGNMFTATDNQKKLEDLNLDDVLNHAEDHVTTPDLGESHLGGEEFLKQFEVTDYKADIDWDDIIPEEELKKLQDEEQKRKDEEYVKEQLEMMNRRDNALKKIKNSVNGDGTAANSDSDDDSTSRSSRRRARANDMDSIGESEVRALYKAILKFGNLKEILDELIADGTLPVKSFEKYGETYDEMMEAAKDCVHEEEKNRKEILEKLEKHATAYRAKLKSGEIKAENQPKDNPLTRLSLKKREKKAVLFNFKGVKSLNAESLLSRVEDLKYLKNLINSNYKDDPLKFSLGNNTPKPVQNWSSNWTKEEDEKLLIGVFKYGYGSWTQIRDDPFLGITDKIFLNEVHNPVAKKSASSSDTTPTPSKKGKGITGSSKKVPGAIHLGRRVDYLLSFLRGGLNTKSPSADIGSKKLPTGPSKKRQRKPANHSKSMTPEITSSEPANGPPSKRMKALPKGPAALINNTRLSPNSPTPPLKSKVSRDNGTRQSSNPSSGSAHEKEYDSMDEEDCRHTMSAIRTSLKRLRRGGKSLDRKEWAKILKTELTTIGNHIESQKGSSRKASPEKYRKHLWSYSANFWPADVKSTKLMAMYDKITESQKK

For some of these results: Results with a measured potency or affinity are listed apart.

Sequence of Protein translocase subunit SecA (Escherichia coli (strain K12)) (P10408 whole entry): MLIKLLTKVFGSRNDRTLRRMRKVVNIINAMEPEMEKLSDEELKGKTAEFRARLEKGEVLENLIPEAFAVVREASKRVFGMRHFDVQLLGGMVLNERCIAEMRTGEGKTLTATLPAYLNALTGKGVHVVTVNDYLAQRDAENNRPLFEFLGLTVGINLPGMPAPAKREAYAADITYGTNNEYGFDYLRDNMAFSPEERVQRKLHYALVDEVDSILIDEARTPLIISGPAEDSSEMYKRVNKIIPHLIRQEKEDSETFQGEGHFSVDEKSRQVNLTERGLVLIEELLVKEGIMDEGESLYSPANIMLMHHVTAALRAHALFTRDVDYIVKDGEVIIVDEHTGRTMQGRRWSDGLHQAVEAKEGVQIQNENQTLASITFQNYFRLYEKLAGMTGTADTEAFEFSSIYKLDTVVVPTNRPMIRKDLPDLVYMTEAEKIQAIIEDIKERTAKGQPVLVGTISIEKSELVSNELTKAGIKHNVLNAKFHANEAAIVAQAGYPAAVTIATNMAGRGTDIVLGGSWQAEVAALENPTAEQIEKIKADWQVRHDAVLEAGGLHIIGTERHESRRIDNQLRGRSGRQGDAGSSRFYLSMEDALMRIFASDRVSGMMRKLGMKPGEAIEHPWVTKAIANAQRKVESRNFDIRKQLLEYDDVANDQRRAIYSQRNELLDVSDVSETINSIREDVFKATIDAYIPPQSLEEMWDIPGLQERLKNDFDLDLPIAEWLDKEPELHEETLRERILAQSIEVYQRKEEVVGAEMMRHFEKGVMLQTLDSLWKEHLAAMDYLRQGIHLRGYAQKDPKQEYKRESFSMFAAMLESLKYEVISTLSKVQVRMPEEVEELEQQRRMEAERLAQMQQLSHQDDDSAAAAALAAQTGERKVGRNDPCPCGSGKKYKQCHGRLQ

For the compound `Cc1nc(NCc2cccnc2)c2c(n1)c(C)nn2C`, the Percent Effect in test [1] is 0.594%; in test [2] it was 7.79%; in [3], 5.87%; in test [4], 8.94%; in test [5], 2.85%; in [6], -12.4%. In addition, the Percent Effect was 7.99% in test [7]; 31% in test [8]; 6.45% in [9]; 18.5% in test [10]; -2.21% in [11].
Take `O=C(CC1CCCCC1)N1CCN(C(=O)NCc2ccccn2)CC1`: the Percent Effect in [1] was -3.1%; in test [2], 10.4%; in test [3], 1.16%; in [4], -0.668%; in test [5], 1.86%; in [6], 1.05%. The Percent Effect in [7] was 6.39%; in test [8] it was -4.56%; in test [9] it was 4.76%; in [10], -16.5%; in [11], -15%.
Take `O=S(=O)(C1CC1)N1CC[C@]2(C[C@@H](Oc3ccccn3)CO2)C1`: the Percent Effect was -2.9% in [1]; 10.4% in test [2]; 2.58% in test [3]; 5.55% in [4]; -2.46% in test [5]; 3.23% in [6]. Moreover, the Percent Effect in test [7] is 7.66%; in test [8], 11.7%; in test [9], 0%; in test [10] it was 8.97%; in test [11], -7.95%.
In the case of `Cc1cnc(N2CCC3(CCCN(c4ccc(C)nn4)C3)C2)nc1` (stereo unspecified), the Percent Effect was 1.3% in test [1]; 11% in test [2]; 1.6% in test [3]; 7.43% in test [4]; -6.35% in [5]; -21.6% in [6]. In addition, the Percent Effect was 13.1% in test [7]; 33.6% in test [8]; 6.25% in test [9]; 13.6% in test [10]; -5.51% in test [11].
As for `COc1cccc2c1ccn2CCC(=O)N1CCCC(C(=O)O)C1` (stereo unspecified), the Percent Effect in test [1] was -4.55%; in [2], 5.26%; in test [3] it was -2.19%; in [4], -4.72%; in test [5] it was -9.64%; in [6], 2.37%. The Percent Effect was 11.2% in [7]; 12.8% in [8]; -3.19% in [9]; 0% in test [10]; -6.61% in test [11].
`N#Cc1ccccc1OCCN1CCCCC1Cn1cncn1` (stereo unspecified): the Percent Effect in [1] was -2.06%; in test [2], 5.41%; in [3] it was -28.6%; in test [4], 8.52%; in [5], 5.94%; in [6], -5.61%. Besides, the Percent Effect was 3.78% in [7]; -11.9% in [8]; 12.3% in test [9]; 16.1% in test [10]; -11.1% in test [11].
As to `Cn1nccc1-c1ccc2nc(C3CCN(CCO)CC3)nn2c1`, the Percent Effect in test [1] is -3.12%; in test [2] it was 13.3%; in test [3], 0.376%; in test [4] it was 3.71%; in test [5] it was 1.35%; in test [6], -54.7%. For the same compound, the Percent Effect was 13.5% in [7]; 3.01% in [8]; 5.21% in test [9]; 22.5% in [10]; -7.82% in [11].
Turning to `O=C(O)c1cc2c(nc1O)CC(c1cccs1)CC2=O` (stereo unspecified), the Percent Effect in [1] was -5.09%; in [2], 17.3%; in [3], -2.58%; in [4] it was -0.782%; in test [5], -5.5%; in test [6], -2.64%. For the same compound, the Percent Effect in test [7] was 15.9%; in [8], -5.05%; in test [9], 2.12%; in test [10], -20.5%; in [11], -9.66%.
Regarding `O=S(=O)(C1CC1)N1CCC2(COCc3cnc(N4CCOCC4)nc32)C1` (stereo unspecified), the Percent Effect in test [1] was 1.84%; in [2], 14.7%; in test [3] it was 1.88%; in test [4], -4.21%; in test [5] it was -2.55%; in test [6], -6.16%. Also, the Percent Effect in [7] was 9.61%; in test [8], 13.3%; in test [9] it was 1.06%; in [10], 5.13%; in [11] it was -7.85%.
Take `Cc1ccc(CN2CC(C(=O)N3CCCC3)C3(CCOCC3)C2)s1` (stereo unspecified): the Percent Effect was 0.462% in [1]; 0% in [2]; 0.717% in [3]; 0.63% in test [4]; -5.41% in [5]; -54.3% in test [6]. Besides, the Percent Effect is 2.05% in test [7]; 5.33% in [8]; 2.08% in [9]; 0% in test [10]; -4.71% in [11].
In the case of `CCn1cnnc1C1CCN(C(=O)c2ccc(C(=O)OC)s2)CC1`, the Percent Effect in test [1] was -6.84%; in [2] it was 10.4%; in test [3], 4.62%; in [4], 9.21%; in [5], -4.87%; in [6] it was -0.356%. The Percent Effect in test [7] was 7.43%; in test [8] it was -6.83%; in [9], 4.85%; in test [10] it was 12.2%; in [11], -5.74%.

The values are drawn from ChEMBL document CHEMBL3988442, “University of Dundee, Small-Polar-MMV Screening Library” (2021).
